Sm TGR inh: S. mansoni TGR enzyme inhibition. Potency, µM (doses to about 114 µM), hits mostly inhibitors. Q962Y6. purified TGR, DTNB reduction, TNB absorbance 405 nm. 360,000 compounds, 3% hits; note: nearly all actives have a fitted effect of over 60% in size
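First, TGR (20 nM dispensed) and NADPH were mixed with compound. Second, a 15 min room-temperature incubation followed. Third, further NADPH and then DTNB were added to start the reaction. Finally, TNB absorbance was monitored kinetically.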
AmpC no deterg: AmpC beta-lactamase inhibition without detergent | Potency, µM (top dose mostly 57.1 µM), actives largely listed as inhibitors | P00811 | AmpC nitrocefin hydrolysis, absorbance 480 nm, 0.0001% Triton | 330,000 compounds, 0.52% hits; note: nearly all actives have a fitted effect of over 20% in size
Target sequence (P00811 whole entry, looked up): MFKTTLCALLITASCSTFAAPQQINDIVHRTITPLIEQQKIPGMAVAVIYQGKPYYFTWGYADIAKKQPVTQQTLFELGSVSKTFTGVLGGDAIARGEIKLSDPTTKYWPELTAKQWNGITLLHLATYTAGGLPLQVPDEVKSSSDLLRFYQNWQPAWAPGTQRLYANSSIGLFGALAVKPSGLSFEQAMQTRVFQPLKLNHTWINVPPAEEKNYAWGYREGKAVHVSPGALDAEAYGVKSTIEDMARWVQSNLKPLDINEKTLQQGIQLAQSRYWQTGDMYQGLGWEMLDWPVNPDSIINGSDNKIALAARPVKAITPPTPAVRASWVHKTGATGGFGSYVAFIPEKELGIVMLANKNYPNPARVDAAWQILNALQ
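AmpC (5.3 nM in the dispensed reagent) in 20 mM phosphate pH 7.0 with 0.01% (detergent screen) or 0.0001% Triton X-100 was preincubated with compounds for 15 min at room temperature. Nitrocefin was then added from an 800 uM solution, and hydrolysis was followed at 480 nm.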
AmpC detergent: AmpC beta-lactamase inhibition with detergent present | 370,000 compounds, 0.041% hits | P00811 | AID 485294 | AmpC hydrolysis of nitrocefin, absorbance 480 nm, 0.01% Triton | Potency, µM (highest dose often 114 µM), usual class: inhibitors; note: nearly all actives have a fitted effect of over 25% in size
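AmpC (5.3 nM in the dispensed reagent) in 20 mM phosphate pH 7.0 with 0.01% (detergent screen) or 0.0001% Triton X-100 was preincubated with compounds for 15 min at room temperature. Nitrocefin was then added from an 800 uM solution, and hydrolysis was followed at 480 nm.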
Of the large screens only hits and unclear results are named; the others gave an inactive call. The list is not random: actives were taken first. Their share in the collection is about 3.3%. Calls come from the whole dose curve; as a rule, active = well fitted curve in the direction sought with a large enough effect; inconclusive = small, poorly fitted or top-dose-only effect, or another doubt; inactive = no such curve, though single readings can be large; an effect the other way counts as inactive or inconclusive.

O=C(CSc1nc2cc(Cl)ccc2s1)c1ccco1	AmpC detergent inconclusive
CCc1nnc(SCc2nc(-c3ccccc3)oc2C)c2cc3sccc3n12	none (no result: AmpC no deterg)
CCCCC1=CC2=C(c3ccco3)C(=O)C(C)(OC(=O)c3ccc(OC)cc3)C(=O)C2=CN1CCCCO (configuration not stated)	Sm TGR inh inconclusive
CCCC1C2C(=O)N(c3ccccc3)C(=O)C2ON1c1ccccc1 (configuration not stated)	none
COc1cccc(C(=O)NC2C(=O)N3C(C(=O)O)=C(COC(C)=O)CSC23)c1 (configuration not stated)	Sm TGR inh 12.6µM, AmpC detergent inconclusive
COc1ccc2oc(=O)c(/C(C)=N/Nc3ccccc3)cc2c1	Sm TGR inh 45µM
CCCN1C(=O)c2cc(C(=O)O)ccc2C1O (configuration not stated)	AmpC detergent inconclusive
C#CCn1c(=NC(=O)c2ccc(Br)s2)sc2cccc(OC)c21	AmpC no deterg 1.4µM, AmpC detergent inconclusive
COc1ccc(N/C=C2\C(=O)CCc3c2oc2cc(Cl)c(O)c(Cl)c32)cc1	Sm TGR inh 35.5µM
COC(=O)c1cccc(NC(=S)Nc2cccc(Cl)c2C)c1	none
COc1ccc(-c2csc(NC(=O)C3CC(=O)N(Cc4ccco4)C3)n2)cc1 (configuration not stated)	Sm TGR inh 35µM
COc1ccc(OC)c(C2C(C#N)=C(N)Oc3c2c(C)nn3-c2ccc(C)cc2)c1 (configuration not stated)	none
O=S(=O)(c1ccc(Br)s1)N1CCN(c2ccc(F)cc2)CC1	Sm TGR inh 25µM
CCOc1cccc(/C(O)=C2/C(=O)C(=O)N(CCN3CCOCC3)C2c2cccnc2)c1 (configuration not stated)	none
CCOC(=O)c1c(C)[nH]c(CCC(=O)Nc2c(C)cccc2CC)c1C	none (no result: AmpC no deterg)
COc1ccc(-c2nnc(SCCOc3ccccc3C)o2)cc1OC	none (no result: AmpC no deterg)
O=C(Nc1ccc(OC(F)(F)F)cc1)NC1COc2ccccc2C1 (configuration not stated)	none (no result: AmpC no deterg)
CCCS(=O)(=O)Nc1cc2c(cc1NCc1ccccc1)n(C)c(=O)n2C	none (no result: AmpC no deterg)
CCN1CC2=C(OC(N)=C(C#N)C2c2ccccc2)/C(=C\c2ccccc2)C1 (configuration not stated)	Sm TGR inh inconclusive
CC(C)OC(=O)c1cc(NC(=O)C2C3C=CC(O3)C2C(=O)O)cc(C(=O)OC(C)C)c1 (configuration not stated)	none
Cn1c(COc2ccccc2O)[n+](C)c2ccccc21	none
Cc1ccc(C(=O)N2CCc3cc(CNC(=O)c4ccnn4C)ccc32)cc1	none (no result: AmpC no deterg)
COc1cccc(/C(O)=C2/C(=O)C(=O)N(CCN3CCOCC3)C2c2cccnc2)c1 (configuration not stated)	Sm TGR inh 22.4µM
Cc1ccc(-c2nc(N3CCCC(C)C3)c3ccccc3n2)cc1 (configuration not stated)	none (no result: AmpC no deterg)
O=C1C(Cl)=C(Nc2ccccc2)C(=O)c2ccccc21	Sm TGR inh 1µM
CCc1ccc(-n2c(=O)c3c4c(sc3n(CC(=O)N3CCCCC3CC)c2=O)CCC4)cc1 (configuration not stated)	none (no result: AmpC no deterg)
O=C(COc1ccc(F)cc1)OCc1cc(=O)n2nc(C3CCCCC3)sc2n1	none (no result: AmpC no deterg)
CC1CCCCN1S(=O)(=O)c1cc2c3c(c1)CC(=O)N3CCC2 (configuration not stated)	none (no result: AmpC no deterg)
O=C(Cn1nc(Cc2cccnc2)c2ccccc2c1=O)Nc1ccc(F)c(Cl)c1	none (no result: AmpC no deterg)
CS(=O)(=O)c1sc(C#N)c2c1C(=O)CC(c1ccccc1)C2 (configuration not stated)	Sm TGR inh 0.32µM
CN(C)CCNC(=O)c1ccc(Cl)s1	none
Cc1ccc(N2CC(NC(=O)c3ccc(S(=O)(=O)N4CCCC4)cc3)CC2=O)cc1 (configuration not stated)	none (no result: AmpC no deterg)
CCOc1cc(/C=C2\COc3ccccc3C2=O)ccc1OCC(=O)N(C)C	Sm TGR inh inconclusive
CC1CCN(C2CC(=O)N(c3ccccc3)C2=O)CC1 (configuration not stated)	Sm TGR inh 28µM
O=C(COc1ccc(Cl)cc1)N(Cc1ccccc1)c1nc(-c2ccccc2)cs1	none
C#CCOCCOCCOCCNc1nc(N2CCN(C(=O)[C@H](CCCCN)n3cc([C@@H](N)C(C)CC)nn3)CC2)nc(N2CCN(C(=O)[C@H](CCCCN)n3cc([C@@H](N)CC(C)C)nn3)CC2)n1 (some centres not stated)	Sm TGR inh 40µM
Cn1c(=O)c(=O)n(C)c2cc(NS(=O)(=O)c3ccc(Br)cc3)c(Cl)cc21	none (no result: AmpC no deterg)
COc1cc(C)c(C)cc1S(=O)(=O)Nc1cccc(-c2ccc(N3CCOCC3)nn2)c1	none (no result: AmpC no deterg)
Cc1nc(-c2ccc(C)c(S(=O)(=O)N3CCC(C(=O)NCc4ccc(F)cc4)CC3)c2)no1	none (no result: AmpC no deterg)
COc1ccc(-c2nnc(SCC(=O)Nc3cc(OC)ccc3OC)nc2-c2ccc(OC)cc2)cc1	none (no result: AmpC no deterg)
COC(=O)Cn1c(SCCOc2ccccc2Cl)nc2ccccc21	none (no result: AmpC no deterg)
Cc1c(C(=O)NCc2ccc(Cl)cc2)sc2nc3n(c(=O)c12)CCC3	none (no result: AmpC no deterg)
CCOC(=O)CC(=O)CSc1nc2c(c(-c3cccs3)c1C#N)CCC2	none
CCCc1nc2c(sc3nc4c(cc32)COC(C)(C)C4)c(=O)n1Cc1ccco1	Sm TGR inh 35.5µM
CC(C)CCNC(=O)CN1C(=O)CN=C(c2ccccc2)c2ccccc21	none
CCOc1ccc(C(Nc2cccnc2)c2cc(Cl)c3cccnc3c2O)cc1 (configuration not stated)	Sm TGR inh 0.32µM
C#CC[N+]1(CC#Cc2cccc3ccccc23)CCOCC1	Sm TGR inh 28µM
COc1ccc(CC(=O)Nc2ccc3c(c2)OCO3)cc1S(=O)(=O)N1CCOCC1	none
CC(=O)N1CCn2c3c(c4cc(C)ccc42)CCCC31 (configuration not stated)	none
CC1CCC(NC(=O)CCS(=O)(=O)c2ccc3c(c2)NC(=O)CS3)CC1 (configuration not stated)	none
COc1ccc(OCC(=O)NNc2nc3ccccc3s2)cc1	AmpC no deterg 10µM
Cc1ccc(NC(=O)CC2OC(=O)c3ccccc32)cc1S(=O)(=O)N1CCCCCC1 (configuration not stated)	Sm TGR inh 25.1µM, AmpC detergent inconclusive
COc1ccc(OC)c(CCNC(=O)c2cc3c(s2)-c2c(C)cccc2OC3)c1	none (no result: AmpC no deterg)
Cc1ccc(NC(=O)c2ccc(COc3ccccc3Cl)o2)cc1	none (no result: AmpC no deterg)

Screening data as filed in PubChem.
